PubChem BioAssay AID1159580 (chemical genetic matrix, 2015)
Several values for one entry are separate records, joined by “and”; a condition that tells them apart may be missing. Equal values may be shown once. Screen size: about 5,500 compounds; about 2,000 (36%) were called active. Not shown: some 18% with an inconclusive outcome. Cut-off read from the data, not from the text of the source: active = normalized growth mostly below about 0.91 (no sharp cut-off); inconclusive = no clear call, values can overlap the other calls; inactive = mostly above about 0.92. Some of the results follow.

Assay: chemical genetic growth profiling, strain panel (AID 1159580);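 note: tested at 20 µM; growth read once vehicle control cultures reached saturation at 30 °C; 1 = growth at the plate median or of vehicle wells; lower values mean less growth of the strain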
Details: S. cerevisiae deletion strains, growth OD

Measured: normalized growth

CC(=O)Oc1c(C)c(C)c2c(c1C)CCC(C)(CCCC(C)CCCC(C)CCCC(C)C)O2 (stereo unspecified)
inactive: locus YAL021C, strain ccr4, stronger effect = lower value 1 | locus YAL026C, strain drs2, stronger effect = lower value 0.982 | locus YAL030W, strain snc1, stronger effect = lower value 0.976 | locus YBL061C, strain skt5, stronger effect = lower value 0.995 | locus YBR009C, strain hhf1, stronger effect = lower value 0.957 | locus YBR021W, strain FUR4, stronger effect = lower value 1.03 | locus YBR023C, strain chs3, stronger effect = lower value 0.99 | locus YBR171W, strain sec66, stronger effect = lower value 1 | locus YBR229C, strain ROT2, stronger effect = lower value 1.02 | locus YBR231C, strain swc5, stronger effect = lower value 0.995 | locus YBR279W, strain paf1, stronger effect = lower value 0.985 | locus YCL011C, strain gbp2, stronger effect = lower value 0.975 | locus YCL016C, strain dcc1, stronger effect = lower value 0.985 | locus YCL029C, strain bik1, stronger effect = lower value 0.995 | locus YCL061C, strain MRC1, stronger effect = lower value 0.998 | locus YCL069W, strain vba3, stronger effect = lower value 0.982 | locus YCR088W, strain abp1, stronger effect = lower value 0.978 | locus YDL005C, strain med2, stronger effect = lower value 0.979 | locus YDL035C, strain GPR1, stronger effect = lower value 1.01 | locus YDL040C, strain nat1, stronger effect = lower value 0.98 | locus YDL074C, strain BRE1, stronger effect = lower value 1 | locus YDL101C, strain DUN1, stronger effect = lower value 1.03 | locus YDL134C, strain PPH21, stronger effect = lower value 1.02 | locus YDL185W, strain tfp1, stronger effect = lower value 0.983 | locus YDL192W, strain arf1, stronger effect = lower value 1.01 | locus YDR001C, strain nth1, stronger effect = lower value 0.98 | locus YDR069C, strain doa4, stronger effect = lower value 0.983 | locus YDR101C, strain arx1, stronger effect = lower value 0.983 | locus YDR137W, strain rgp1, stronger effect = lower value 0.961 | locus YDR150W, strain NUM1, stronger effect = lower value 1.02 | locus YDR159W, strain sac3, stronger effect = lower value 0.968 | locus YDR162C, strain NBP2, stronger effect = lower value 1.03 | locus YDR195W, strain ref2 0.946 | locus YDR297W, strain sur2, stronger effect = lower value 0.987 | locus YDR318W, strain mcm21, stronger effect = lower value 1.01 | locus YDR334W, strain swr1, stronger effect = lower value 0.988 | locus YDR335W, strain msn5, stronger effect = lower value 0.993 | locus YDR388W, stronger effect = lower value 0.992 | locus YDR392W, strain spt3, stronger effect = lower value 1.03 | locus YDR502C, strain sam2, stronger effect = lower value 0.991 | locus YEL003W, strain gim4, stronger effect = lower value 0.983 | locus YEL037C, strain rad23, stronger effect = lower value 0.985 | locus YEL061C, strain CIN8 (second series), stronger effect = lower value 0.975 | locus YEL061C, strain CIN8, stronger effect = lower value 1.01 | locus YER015W, strain faa2, stronger effect = lower value 0.984 | locus YER016W, strain bim1, stronger effect = lower value 0.992 | locus YER110C, stronger effect = lower value 0.99 | locus YER111C, strain swi4, stronger effect = lower value 0.985 | locus YER155C, strain BEM2 (second series), stronger effect = lower value 1.01 | locus YER155C, strain BEM2, stronger effect = lower value 1.01 | locus YER167W, strain BCK2, stronger effect = lower value 1.02 | locus YFR010W, strain ubp6, stronger effect = lower value 0.981 | locus YGL078C, strain dbp3, stronger effect = lower value 0.993 | locus YGL086W, strain mad1, stronger effect = lower value 0.991 | locus YGL167C, strain pmr1, stronger effect = lower value 0.971 | locus YGL173C, strain kem1, stronger effect = lower value 0.99 | locus YGL227W, strain vid30, stronger effect = lower value 0.974 | locus YGL240W, strain doc1, stronger effect = lower value 1 | locus YGL248W, strain PDE1, stronger effect = lower value 1.03 | locus YGL253W, strain hxk2, stronger effect = lower value 0.977 | locus YGR078C, strain PAC10, stronger effect = lower value 1.03 | locus YGR135W, strain pre9, stronger effect = lower value 1.01 | locus YGR229C, strain SMI1, stronger effect = lower value 1.01 | locus YGR252W, strain gcn5, stronger effect = lower value 0.978 | locus YHR013C, strain ard1, stronger effect = lower value 0.949 | locus YHR027C, strain rpn1, stronger effect = lower value 0.989 | locus YHR030C, strain SLT2, stronger effect = lower value 1.02 and 1 | locus YHR079C, strain IRE1 (second series), stronger effect = lower value 1 | locus YHR079C, strain IRE1, stronger effect = lower value 0.964 | locus YHR094C, strain hxt1, stronger effect = lower value 0.989 | locus YHR129C, strain ARP1, stronger effect = lower value 1.02 | locus YHR142W, strain chs7, stronger effect = lower value 0.987 | locus YHR200W, strain rpn10, stronger effect = lower value 0.989 | locus YIL066C, strain RNR3, stronger effect = lower value 1.03 | locus YIL073C, strain SPO22, stronger effect = lower value 0.994 | locus YIL125W, strain kgd1, stronger effect = lower value 0.991 | locus YIR030C, strain dcg1, stronger effect = lower value 1.01 | locus YJL092W, strain hpr5, stronger effect = lower value 0.98 | locus YJL095W, strain BCK1 (second series), stronger effect = lower value 0.991 | locus YJL095W, strain BCK1, stronger effect = lower value 1.05 and 0.989 | locus YJL115W, strain asf1, stronger effect = lower value 1 | locus YJL129C, strain trk1, stronger effect = lower value 0.987 | locus YJL134W, strain LCB3, stronger effect = lower value 1.02 | locus YJL154C, strain vps35, stronger effect = lower value 0.989 | locus YJL164C, strain tpk1, stronger effect = lower value 0.995 | locus YJL166W, strain qcr8, stronger effect = lower value 0.989 | locus YJL168C, strain set2, stronger effect = lower value 1 | locus YJL187C, strain SWE1 (second series), stronger effect = lower value 1.02 | locus YJL187C, strain SWE1, stronger effect = lower value 0.991 | locus YJR043C, strain POL32, stronger effect = lower value 1.03 | locus YJR066W, strain TOR1, stronger effect = lower value 0.945 | locus YKL009W, strain mrt4, stronger effect = lower value 1.01 | locus YKL068W, stronger effect = lower value 1.01 | locus YKL085W, strain MDH1 (second series), stronger effect = lower value 0.997 | locus YKL085W, strain MDH1, stronger effect = lower value 0.997 | locus YKL160W, strain elf1, stronger effect = lower value 1 | locus YKL190W, strain CNB1, stronger effect = lower value 1.02 | locus YKR001C, strain vps1, stronger effect = lower value 0.999 | locus YKR026C, strain gcn3, stronger effect = lower value 0.976 | locus YKR091W, strain srl3, stronger effect = lower value 0.977 | locus YLL001W, strain dnm1, stronger effect = lower value 0.99 | locus YLL026W, stronger effect = lower value 0.98 | locus YLL041C, strain sdh2, stronger effect = lower value 0.992 | locus YLR027C, strain aat2, stronger effect = lower value 0.99 | locus YLR039C, strain RIC1, stronger effect = lower value 1.08 | locus YLR058C, strain SHM2, stronger effect = lower value 1.03 | locus YLR102C, strain apc9, stronger effect = lower value 0.993 | locus YLR113W, strain HOG1, stronger effect = lower value 0.949 | locus YLR221C, strain rsa3, stronger effect = lower value 1 | locus YLR258W, strain gsy2, stronger effect = lower value 0.97 | locus YLR262C, strain YPT6 (second series), stronger effect = lower value 0.989 | locus YLR262C, strain YPT6, stronger effect = lower value 1.09 | locus YLR268W, strain sec22, stronger effect = lower value 0.984 | locus YLR320W, strain mms22, stronger effect = lower value 0.984 | locus YLR330W, strain CHS5, stronger effect = lower value 1.02 | locus YLR342W, strain FKS1 (second series), stronger effect = lower value 1.04 | locus YLR342W, strain FKS1, stronger effect = lower value 0.979 | locus YLR357W, strain rsc2, stronger effect = lower value 1.01 | locus YLR370C, strain arc18, stronger effect = lower value 1 | locus YLR371W, strain rom2, stronger effect = lower value 0.981 | locus YLR384C, strain iki3, stronger effect = lower value 0.991 | locus YLR418C, strain cdc73, stronger effect = lower value 1.01 | locus YML016C, strain PPZ1, stronger effect = lower value 1.02 | locus YML032C, strain rad52, stronger effect = lower value 1.01 | locus YML120C, strain ndi1, stronger effect = lower value 1.01 | locus YML124C, strain tub3, stronger effect = lower value 0.991 | locus YMR058W, strain fet3, stronger effect = lower value 1.01 | locus YMR078C, strain ctf18, stronger effect = lower value 1 | locus YMR125W, strain sto1, stronger effect = lower value 1 | locus YMR129W, stronger effect = lower value 0.975 | locus YMR205C, strain PFK2, stronger effect = lower value 0.96 | locus YMR223W, strain ubp8, stronger effect = lower value 1.01 | locus YMR231W, strain pep5, stronger effect = lower value 0.976 | locus YMR307W, strain GAS1, stronger effect = lower value 1.07 | locus YNL067W, strain RPL9B, stronger effect = lower value 1.03 | locus YNL071W, strain lat1, stronger effect = lower value 1 | locus YNL183C, strain NPR1, stronger effect = lower value 0.949 | locus YNL209W, strain ssb2, stronger effect = lower value 0.986 | locus YNL233W, strain BNI4, stronger effect = lower value 1.01 | locus YNL248C, strain rpa49, stronger effect = lower value 1.05 | locus YNL250W, strain rad50, stronger effect = lower value 1 | locus YNL271C, strain bni1, stronger effect = lower value 0.995 | locus YNL298W, strain CLA4, stronger effect = lower value 0.995 | locus YNL307C, strain MCK1, stronger effect = lower value 0.987 | locus YNL322C, strain KRE1 (second series), stronger effect = lower value 0.99 | locus YNL322C, strain KRE1, stronger effect = lower value 1.02 | locus YNR049C, strain mso1, stronger effect = lower value 0.986 | locus YNR052C, strain pop2, stronger effect = lower value 0.984 | locus YOL012C, strain htz1 0.81 | locus YOL147C, strain pex11, stronger effect = lower value 0.991 | locus YOR001W, strain rrp6, stronger effect = lower value 1.01 | locus YOR061W, strain CKA2, stronger effect = lower value 1.03 | locus YOR069W, strain VPS5, stronger effect = lower value 1.01 | locus YOR070C, strain gyp1, stronger effect = lower value 0.988 | locus YOR080W, strain dia2, stronger effect = lower value 0.992 | locus YOR083W, strain WHI5, stronger effect = lower value 1.01 | locus YOR106W, strain vam3, stronger effect = lower value 0.977 | locus YOR136W, strain idh2, stronger effect = lower value 0.98 | locus YOR144C, strain elg1, stronger effect = lower value 0.986 | locus YOR184W, strain ser1, stronger effect = lower value 0.99 | locus YOR231W, strain MKK1, stronger effect = lower value 0.978 | locus YOR265W, strain rbl2, stronger effect = lower value 0.988 | locus YOR270C, strain vph1, stronger effect = lower value 0.976 | locus YOR290C, strain snf2, stronger effect = lower value 1.01 | locus YOR316C, strain cot1, stronger effect = lower value 0.997 | locus YPL051W, strain arl3, stronger effect = lower value 1.01 | locus YPL078C, strain atp4, stronger effect = lower value 0.995 | locus YPL106C, strain sse1, stronger effect = lower value 1.05 | locus YPL240C, strain hsp82, stronger effect = lower value 0.995 | locus YPL241C, strain CIN2, stronger effect = lower value 1.02 | locus YPL256C, strain CLN2, stronger effect = lower value 1.05 | locus YPR119W, strain clb2, stronger effect = lower value 0.995 | locus YPR141C, strain kar3, stronger effect = lower value 1 | locus YPR163C, strain tif3, stronger effect = lower value 0.991 | locus YPR167C, strain met16, stronger effect = lower value 0.995 | strain wtn01, stronger effect = lower value 0.977
